From the supplement of paper PMC11732987, “Enantioselective OTUD7B fragment discovery through chemoproteomics screening and high-throughput optimisation” (Communications Chemistry, 2025) come the findings set out here.

Common to all, as to experiment: log2 ratio of Biotin-Ahx-Ub-VS probe labelling (fragment/DMSO); higher = less target engagement (more negative = stronger competition), active = hit call of the paper (q ≤ 0.05, log2 ratio ≤ -1)
Holding throughout (settings): compound concentration: 200 uM; treatment time: 3 h

For one assay, the target named is T1, USP42 (UniProt Q9H9J4).
T1 sequence (whole entry): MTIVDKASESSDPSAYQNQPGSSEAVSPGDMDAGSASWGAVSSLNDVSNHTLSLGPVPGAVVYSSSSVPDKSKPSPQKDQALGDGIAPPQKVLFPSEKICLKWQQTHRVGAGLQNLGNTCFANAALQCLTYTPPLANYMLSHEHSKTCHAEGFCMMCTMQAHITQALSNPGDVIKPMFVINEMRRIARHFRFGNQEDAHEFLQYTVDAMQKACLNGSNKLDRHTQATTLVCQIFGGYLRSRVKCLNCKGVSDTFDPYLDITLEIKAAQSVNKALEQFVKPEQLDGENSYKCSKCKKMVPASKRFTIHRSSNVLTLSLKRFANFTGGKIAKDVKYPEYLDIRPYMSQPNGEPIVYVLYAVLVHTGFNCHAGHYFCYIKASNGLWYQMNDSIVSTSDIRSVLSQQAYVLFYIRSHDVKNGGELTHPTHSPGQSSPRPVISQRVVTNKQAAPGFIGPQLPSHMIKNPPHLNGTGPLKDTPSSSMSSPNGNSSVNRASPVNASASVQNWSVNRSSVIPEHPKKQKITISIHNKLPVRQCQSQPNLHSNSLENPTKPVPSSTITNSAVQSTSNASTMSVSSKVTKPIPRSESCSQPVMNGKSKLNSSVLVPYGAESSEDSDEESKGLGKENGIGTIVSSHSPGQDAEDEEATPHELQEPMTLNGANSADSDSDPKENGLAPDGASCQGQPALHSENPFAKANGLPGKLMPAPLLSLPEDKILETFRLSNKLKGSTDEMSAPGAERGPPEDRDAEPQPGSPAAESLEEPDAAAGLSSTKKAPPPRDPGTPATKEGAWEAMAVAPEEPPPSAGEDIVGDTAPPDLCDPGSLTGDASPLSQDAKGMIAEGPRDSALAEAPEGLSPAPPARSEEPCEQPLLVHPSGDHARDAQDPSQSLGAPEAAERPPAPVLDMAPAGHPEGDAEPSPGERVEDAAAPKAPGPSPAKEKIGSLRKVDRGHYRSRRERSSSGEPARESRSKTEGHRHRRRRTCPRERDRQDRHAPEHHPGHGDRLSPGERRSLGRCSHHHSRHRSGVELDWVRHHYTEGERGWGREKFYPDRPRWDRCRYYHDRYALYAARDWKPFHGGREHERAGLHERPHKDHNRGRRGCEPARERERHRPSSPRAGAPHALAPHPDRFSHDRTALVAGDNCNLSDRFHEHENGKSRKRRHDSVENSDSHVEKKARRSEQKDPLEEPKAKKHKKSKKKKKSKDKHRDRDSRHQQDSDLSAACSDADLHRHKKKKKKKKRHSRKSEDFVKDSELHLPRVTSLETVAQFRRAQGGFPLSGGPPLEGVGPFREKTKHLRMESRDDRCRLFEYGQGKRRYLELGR
In a few lines:
(§1)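 Each value is an average log2 ratio of fragment to vehicle, tested by unpaired t-test. The underlying Spectronaut label-free quantities were global-median-normalised, and only proteins with ≥2 unique peptides were included. Triplicate HEK293T lysate samples (495 µg) were exposed to fragment at 200 µM or vehicle for 3 h, then to Biotin-Ahx-Ub-VS at 0.5 µM final for 1 h, before NeutrAvidin enrichment of labelled DUBs, LysC and trypsin digestion, and diaPASEF LC-MS/MS.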

In a further assay the target is USP46 (UniProt P62068). An outline of the steps: as §1
The target of a further assay is T2, USP47 (UniProt Q96K76).
T2 sequence (whole entry): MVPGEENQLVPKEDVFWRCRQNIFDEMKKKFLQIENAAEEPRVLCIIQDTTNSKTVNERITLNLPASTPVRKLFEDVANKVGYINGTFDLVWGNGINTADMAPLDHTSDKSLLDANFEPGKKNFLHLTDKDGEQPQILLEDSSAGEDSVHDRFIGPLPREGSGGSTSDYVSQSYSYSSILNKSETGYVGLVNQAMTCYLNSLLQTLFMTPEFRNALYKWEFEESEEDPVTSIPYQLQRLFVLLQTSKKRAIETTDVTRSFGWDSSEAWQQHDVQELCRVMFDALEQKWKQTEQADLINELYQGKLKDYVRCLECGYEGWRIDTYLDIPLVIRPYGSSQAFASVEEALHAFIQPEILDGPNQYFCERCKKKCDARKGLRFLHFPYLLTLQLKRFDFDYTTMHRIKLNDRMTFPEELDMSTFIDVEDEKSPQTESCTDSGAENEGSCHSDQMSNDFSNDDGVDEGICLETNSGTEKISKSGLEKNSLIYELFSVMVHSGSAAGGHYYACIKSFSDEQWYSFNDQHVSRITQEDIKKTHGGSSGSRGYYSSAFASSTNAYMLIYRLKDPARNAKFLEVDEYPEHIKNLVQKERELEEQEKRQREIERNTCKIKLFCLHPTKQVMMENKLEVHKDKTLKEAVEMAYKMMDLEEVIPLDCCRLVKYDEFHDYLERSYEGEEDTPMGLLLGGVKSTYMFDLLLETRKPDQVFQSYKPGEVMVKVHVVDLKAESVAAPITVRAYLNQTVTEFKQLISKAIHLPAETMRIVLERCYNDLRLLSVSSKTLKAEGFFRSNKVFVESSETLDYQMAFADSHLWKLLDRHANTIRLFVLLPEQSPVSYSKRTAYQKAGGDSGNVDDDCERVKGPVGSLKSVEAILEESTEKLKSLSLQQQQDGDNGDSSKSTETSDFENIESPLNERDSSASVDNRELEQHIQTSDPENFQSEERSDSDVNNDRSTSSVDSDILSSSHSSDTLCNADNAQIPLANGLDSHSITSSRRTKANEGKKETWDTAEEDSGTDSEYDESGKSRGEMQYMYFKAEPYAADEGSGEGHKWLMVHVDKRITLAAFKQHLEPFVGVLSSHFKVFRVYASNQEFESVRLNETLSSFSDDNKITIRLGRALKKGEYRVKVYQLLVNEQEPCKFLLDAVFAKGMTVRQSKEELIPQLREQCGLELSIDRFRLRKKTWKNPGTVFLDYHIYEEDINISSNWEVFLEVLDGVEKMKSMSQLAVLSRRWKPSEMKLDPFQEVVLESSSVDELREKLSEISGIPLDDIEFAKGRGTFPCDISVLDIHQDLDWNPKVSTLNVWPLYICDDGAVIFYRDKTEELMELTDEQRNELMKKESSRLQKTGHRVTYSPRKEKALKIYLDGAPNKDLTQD
In a few lines:
as §1

Another assay deals with T3, USP48 (UniProt Q86UV5).
T3 sequence (whole entry): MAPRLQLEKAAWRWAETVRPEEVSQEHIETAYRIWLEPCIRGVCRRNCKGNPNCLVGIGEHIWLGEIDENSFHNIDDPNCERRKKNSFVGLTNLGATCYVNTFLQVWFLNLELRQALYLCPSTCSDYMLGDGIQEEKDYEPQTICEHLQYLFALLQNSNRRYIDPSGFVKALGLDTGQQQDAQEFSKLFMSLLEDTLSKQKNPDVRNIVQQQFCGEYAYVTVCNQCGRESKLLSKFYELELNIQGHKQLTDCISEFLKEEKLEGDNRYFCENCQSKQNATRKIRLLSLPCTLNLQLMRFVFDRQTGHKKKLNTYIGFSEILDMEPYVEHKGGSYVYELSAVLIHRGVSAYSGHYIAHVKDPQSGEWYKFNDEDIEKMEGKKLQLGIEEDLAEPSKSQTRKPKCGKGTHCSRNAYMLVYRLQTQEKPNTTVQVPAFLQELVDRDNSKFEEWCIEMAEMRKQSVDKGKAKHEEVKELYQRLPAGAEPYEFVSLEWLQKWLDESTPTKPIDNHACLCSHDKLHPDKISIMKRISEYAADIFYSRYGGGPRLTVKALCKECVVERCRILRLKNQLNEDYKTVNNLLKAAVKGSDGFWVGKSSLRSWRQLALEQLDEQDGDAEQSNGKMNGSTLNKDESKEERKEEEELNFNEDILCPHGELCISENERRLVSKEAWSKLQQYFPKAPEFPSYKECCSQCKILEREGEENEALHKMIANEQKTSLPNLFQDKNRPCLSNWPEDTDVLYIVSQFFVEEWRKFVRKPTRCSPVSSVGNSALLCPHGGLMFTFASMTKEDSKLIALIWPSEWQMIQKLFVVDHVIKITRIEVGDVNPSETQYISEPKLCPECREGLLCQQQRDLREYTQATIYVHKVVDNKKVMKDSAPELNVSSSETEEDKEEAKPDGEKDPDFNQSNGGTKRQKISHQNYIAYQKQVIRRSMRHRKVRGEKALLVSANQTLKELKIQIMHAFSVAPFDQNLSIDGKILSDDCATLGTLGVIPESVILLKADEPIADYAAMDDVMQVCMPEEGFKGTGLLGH
An outline of the steps:
as §1

The target of the next assay is T4, USP5 (UniProt P45974).
T4 sequence (whole entry): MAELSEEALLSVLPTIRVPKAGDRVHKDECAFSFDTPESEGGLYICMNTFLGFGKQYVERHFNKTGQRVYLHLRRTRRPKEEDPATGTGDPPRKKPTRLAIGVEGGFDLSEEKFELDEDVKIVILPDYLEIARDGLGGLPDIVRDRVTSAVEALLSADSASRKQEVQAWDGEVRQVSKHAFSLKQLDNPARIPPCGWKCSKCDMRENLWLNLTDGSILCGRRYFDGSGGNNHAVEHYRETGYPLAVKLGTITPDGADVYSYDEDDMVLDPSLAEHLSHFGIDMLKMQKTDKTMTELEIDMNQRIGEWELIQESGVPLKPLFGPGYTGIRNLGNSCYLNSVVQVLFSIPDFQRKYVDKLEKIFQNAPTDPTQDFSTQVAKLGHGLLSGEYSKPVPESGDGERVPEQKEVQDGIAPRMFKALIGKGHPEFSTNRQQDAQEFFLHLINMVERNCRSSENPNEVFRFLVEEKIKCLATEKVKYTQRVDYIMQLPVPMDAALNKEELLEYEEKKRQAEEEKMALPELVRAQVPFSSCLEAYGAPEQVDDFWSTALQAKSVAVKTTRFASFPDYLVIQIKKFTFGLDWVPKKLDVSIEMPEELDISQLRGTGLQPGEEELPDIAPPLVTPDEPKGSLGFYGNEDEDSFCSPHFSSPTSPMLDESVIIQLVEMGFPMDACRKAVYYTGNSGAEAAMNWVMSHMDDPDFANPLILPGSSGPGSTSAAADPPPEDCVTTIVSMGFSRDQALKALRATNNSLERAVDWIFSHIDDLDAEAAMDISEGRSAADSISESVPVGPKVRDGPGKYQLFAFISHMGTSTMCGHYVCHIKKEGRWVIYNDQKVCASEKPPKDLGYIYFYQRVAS
In a few lines: as §1

Another assay addresses USP54 (UniProt Q70EL1). In a few lines:
as §1

In a further assay the target is USP7 (UniProt Q93009). In a few lines: as §1
The next assay addresses T5, USP8 (UniProt P40818).
T5 sequence (whole entry): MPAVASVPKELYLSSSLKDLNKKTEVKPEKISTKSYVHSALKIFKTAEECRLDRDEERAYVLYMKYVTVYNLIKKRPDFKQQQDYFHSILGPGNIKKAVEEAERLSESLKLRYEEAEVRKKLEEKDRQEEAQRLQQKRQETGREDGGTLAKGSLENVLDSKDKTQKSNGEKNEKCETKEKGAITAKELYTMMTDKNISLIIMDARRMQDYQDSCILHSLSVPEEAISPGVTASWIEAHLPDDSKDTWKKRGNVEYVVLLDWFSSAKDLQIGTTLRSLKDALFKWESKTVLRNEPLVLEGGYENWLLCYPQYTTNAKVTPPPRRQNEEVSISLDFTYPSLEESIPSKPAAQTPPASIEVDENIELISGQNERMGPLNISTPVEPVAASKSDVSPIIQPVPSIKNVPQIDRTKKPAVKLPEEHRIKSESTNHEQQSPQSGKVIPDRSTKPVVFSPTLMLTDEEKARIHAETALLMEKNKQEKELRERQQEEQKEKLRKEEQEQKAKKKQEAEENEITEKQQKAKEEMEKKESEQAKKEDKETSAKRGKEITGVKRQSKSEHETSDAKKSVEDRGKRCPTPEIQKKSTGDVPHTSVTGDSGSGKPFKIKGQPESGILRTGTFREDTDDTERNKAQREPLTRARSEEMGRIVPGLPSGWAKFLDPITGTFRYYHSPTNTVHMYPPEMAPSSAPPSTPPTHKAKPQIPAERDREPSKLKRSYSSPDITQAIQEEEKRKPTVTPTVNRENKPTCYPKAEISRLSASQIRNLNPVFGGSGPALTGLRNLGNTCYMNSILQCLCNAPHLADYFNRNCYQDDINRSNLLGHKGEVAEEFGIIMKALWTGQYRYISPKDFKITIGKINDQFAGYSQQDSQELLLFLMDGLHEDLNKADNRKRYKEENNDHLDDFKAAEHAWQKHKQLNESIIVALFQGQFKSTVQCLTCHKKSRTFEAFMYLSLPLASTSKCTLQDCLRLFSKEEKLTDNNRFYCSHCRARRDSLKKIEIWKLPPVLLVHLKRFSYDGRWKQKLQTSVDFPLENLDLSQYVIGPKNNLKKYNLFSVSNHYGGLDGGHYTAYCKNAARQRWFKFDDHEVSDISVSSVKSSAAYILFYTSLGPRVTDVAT
In a few lines: as §1

Another assay concerns the target USP9X (UniProt Q93008). An outline of the steps:
as §1

In the next assay the target is UniProt O00487. An outline of the steps:
as §1

Molecules are shown by their SMILES. Values without a mark were called inactive.

Chain of UniProt O00487 (O00487 whole entry): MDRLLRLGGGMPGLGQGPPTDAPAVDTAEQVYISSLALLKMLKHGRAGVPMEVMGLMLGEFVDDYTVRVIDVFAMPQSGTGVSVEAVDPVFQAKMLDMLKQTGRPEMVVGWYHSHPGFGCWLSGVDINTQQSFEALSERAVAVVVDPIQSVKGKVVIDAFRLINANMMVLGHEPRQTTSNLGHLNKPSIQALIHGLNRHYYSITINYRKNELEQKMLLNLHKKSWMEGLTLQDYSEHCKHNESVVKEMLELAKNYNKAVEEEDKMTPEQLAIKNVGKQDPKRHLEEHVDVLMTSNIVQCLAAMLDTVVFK
Chain of USP46 (P62068 whole entry): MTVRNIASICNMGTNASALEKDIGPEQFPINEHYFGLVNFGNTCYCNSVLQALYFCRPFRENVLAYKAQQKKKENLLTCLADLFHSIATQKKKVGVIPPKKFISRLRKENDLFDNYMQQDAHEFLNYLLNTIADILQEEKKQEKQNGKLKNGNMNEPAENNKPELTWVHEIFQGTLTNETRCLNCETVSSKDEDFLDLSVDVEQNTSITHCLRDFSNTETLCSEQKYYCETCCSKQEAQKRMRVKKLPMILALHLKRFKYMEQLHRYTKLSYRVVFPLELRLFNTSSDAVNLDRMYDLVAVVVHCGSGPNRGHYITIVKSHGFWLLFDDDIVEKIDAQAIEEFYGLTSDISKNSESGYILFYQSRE
Chain of USP9X (Q93008 whole entry): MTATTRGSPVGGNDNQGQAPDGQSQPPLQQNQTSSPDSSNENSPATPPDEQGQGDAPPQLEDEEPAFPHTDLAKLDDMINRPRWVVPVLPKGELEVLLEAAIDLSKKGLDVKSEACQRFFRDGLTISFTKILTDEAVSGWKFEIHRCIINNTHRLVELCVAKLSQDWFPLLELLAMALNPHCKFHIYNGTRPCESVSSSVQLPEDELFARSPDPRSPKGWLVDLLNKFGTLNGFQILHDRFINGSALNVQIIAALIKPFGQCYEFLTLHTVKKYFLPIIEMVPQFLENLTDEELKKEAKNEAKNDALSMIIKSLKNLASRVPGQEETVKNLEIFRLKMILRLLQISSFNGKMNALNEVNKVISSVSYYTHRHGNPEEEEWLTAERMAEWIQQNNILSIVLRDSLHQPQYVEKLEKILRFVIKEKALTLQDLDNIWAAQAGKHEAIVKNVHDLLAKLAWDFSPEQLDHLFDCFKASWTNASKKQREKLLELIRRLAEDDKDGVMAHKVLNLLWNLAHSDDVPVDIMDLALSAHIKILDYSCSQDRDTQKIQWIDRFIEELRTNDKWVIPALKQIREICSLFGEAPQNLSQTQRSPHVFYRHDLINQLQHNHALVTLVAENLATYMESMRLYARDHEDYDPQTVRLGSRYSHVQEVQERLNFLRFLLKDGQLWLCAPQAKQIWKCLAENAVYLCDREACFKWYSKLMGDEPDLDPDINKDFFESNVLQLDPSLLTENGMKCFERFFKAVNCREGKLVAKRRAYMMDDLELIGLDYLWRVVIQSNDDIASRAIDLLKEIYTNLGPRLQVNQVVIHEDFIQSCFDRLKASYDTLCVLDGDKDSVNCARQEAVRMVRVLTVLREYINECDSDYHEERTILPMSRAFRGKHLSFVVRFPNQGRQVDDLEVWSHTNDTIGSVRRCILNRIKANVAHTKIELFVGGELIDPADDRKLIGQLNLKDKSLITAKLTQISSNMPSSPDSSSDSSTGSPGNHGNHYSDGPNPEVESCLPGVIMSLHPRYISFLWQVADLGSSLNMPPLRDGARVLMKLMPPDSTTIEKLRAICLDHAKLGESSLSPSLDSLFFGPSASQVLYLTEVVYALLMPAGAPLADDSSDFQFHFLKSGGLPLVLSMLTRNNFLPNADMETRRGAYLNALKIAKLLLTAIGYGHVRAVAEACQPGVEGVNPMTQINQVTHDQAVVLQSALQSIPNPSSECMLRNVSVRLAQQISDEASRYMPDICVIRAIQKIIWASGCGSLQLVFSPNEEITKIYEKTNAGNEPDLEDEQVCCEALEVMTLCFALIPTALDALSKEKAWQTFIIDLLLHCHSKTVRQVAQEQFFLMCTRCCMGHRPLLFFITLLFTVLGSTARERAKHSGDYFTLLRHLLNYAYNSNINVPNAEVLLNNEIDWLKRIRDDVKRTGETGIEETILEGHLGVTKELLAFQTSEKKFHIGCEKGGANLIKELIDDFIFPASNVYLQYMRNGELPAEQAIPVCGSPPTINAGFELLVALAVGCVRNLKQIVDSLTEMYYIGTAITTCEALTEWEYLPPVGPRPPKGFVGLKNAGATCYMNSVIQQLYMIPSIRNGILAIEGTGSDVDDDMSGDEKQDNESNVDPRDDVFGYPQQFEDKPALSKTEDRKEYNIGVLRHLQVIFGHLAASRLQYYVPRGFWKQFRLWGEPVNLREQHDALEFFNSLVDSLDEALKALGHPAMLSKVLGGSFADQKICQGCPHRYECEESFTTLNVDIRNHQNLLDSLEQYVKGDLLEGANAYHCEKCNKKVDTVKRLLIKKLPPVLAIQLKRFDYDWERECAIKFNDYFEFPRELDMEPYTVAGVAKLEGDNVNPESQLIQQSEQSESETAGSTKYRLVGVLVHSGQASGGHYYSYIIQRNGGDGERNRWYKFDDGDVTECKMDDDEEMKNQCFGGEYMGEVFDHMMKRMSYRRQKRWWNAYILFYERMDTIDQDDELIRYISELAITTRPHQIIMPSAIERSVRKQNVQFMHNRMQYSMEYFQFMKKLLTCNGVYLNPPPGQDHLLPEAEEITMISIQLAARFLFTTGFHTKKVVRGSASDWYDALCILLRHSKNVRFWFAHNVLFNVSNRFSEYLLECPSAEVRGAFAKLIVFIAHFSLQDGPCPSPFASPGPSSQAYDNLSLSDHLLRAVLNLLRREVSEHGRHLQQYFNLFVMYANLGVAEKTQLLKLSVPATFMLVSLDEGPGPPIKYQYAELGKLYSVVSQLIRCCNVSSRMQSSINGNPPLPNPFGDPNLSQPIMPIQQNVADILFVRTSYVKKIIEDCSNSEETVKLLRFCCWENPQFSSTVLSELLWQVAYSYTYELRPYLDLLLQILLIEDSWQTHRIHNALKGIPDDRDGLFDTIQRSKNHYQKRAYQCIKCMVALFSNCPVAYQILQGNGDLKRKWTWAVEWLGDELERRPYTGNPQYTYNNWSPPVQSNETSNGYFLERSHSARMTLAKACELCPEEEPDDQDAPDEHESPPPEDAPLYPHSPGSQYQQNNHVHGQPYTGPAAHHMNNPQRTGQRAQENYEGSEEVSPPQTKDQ
Chain of USP54 (Q70EL1 whole entry): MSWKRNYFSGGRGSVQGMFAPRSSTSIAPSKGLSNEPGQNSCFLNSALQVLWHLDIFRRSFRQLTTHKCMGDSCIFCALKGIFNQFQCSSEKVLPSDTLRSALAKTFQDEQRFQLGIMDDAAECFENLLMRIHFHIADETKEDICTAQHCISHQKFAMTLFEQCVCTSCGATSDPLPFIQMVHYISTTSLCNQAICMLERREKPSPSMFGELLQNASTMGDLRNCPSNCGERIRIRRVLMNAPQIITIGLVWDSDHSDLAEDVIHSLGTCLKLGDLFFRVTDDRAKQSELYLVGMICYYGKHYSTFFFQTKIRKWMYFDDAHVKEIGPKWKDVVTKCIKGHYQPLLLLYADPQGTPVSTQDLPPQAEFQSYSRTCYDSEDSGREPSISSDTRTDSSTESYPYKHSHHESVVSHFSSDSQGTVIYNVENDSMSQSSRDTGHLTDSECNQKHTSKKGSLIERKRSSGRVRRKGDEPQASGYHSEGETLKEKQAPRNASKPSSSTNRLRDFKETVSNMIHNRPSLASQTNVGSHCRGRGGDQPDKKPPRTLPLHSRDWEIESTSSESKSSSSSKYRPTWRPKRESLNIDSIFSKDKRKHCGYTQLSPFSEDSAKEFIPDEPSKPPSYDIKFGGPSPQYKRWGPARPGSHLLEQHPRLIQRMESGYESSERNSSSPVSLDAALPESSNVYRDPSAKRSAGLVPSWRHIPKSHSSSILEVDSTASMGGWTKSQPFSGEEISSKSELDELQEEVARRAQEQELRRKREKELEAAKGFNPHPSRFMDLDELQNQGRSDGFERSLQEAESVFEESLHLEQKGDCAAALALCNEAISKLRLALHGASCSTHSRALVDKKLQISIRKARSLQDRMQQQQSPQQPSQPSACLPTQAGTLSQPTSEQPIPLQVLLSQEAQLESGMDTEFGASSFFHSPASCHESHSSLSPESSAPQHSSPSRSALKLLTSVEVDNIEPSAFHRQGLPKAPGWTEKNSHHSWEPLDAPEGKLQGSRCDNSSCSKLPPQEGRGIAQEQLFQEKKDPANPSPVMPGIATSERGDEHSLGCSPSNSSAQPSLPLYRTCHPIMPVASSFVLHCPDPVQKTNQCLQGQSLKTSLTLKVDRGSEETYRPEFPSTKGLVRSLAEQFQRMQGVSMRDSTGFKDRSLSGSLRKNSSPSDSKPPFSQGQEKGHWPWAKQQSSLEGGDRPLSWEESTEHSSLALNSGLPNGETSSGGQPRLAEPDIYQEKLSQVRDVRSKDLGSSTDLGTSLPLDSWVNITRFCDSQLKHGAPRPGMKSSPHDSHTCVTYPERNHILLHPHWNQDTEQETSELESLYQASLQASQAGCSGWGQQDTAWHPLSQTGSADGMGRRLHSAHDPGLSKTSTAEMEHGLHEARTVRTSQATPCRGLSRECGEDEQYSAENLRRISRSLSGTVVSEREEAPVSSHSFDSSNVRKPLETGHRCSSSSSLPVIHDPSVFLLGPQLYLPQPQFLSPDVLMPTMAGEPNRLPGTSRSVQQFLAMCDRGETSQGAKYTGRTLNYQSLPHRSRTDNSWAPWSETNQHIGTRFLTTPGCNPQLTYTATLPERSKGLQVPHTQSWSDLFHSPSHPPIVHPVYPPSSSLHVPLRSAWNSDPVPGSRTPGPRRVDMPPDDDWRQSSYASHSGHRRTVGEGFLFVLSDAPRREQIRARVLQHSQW

On to `CCC(NC(=O)CCl)c1ccc(Cl)cc1` (stereo not given), for which the “log2 ratio of Biotin-Ahx-Ub-VS probe labelling” value (“log2 ratio” for short) in the assay with USP42 is 0.358; with USP46, -0.00255; with USP47, -0.558; with USP48 it was -0.293; in the assay with USP5 it was 0.0661; with USP54, 0.671. In addition, the “log2 ratio” value in the assay with USP7 was -0.195; in the assay with USP8 it was -0.0586; in the assay with USP9X, -0.112; with UniProt O00487 it was 0.0429.

Take `CC(NC(=O)CCl)c1cccc2ccccc12` (stereo not given): the “log2 ratio” value is -0.241 in the assay with USP42; 0.159 with USP46; -0.308 in the assay with USP47; -0.368 in the assay with USP48; 0.225 in the assay with USP5; 0.115 in the assay with USP54. The “log2 ratio” value is -0.339 in the assay with USP7, -0.651 with USP8, -0.285 in the assay with USP9X and -0.0949 in the assay with UniProt O00487.

Take `O=C(CCl)Nc1cc2c(cc1Cl)OCCO2`: the “log2 ratio” value with USP42 is 0.233; with USP46 it was 0.0711; with USP47 it was -0.426; with USP48, -1.05 (active); with USP5, 0.0658; with USP54, 0.291. Moreover, the “log2 ratio” value is -0.216 with USP7, -0.226 with USP8, -0.246 with USP9X and -0.0671 in the assay with UniProt O00487.
